The list is not random: actives were taken first. Their share in the collection is about 0.45%.
USP1 inh: inhibitors of human USP1/UAF1 deubiquitinase; O94782; recombinant USP1/UAF1, Ub-Rhodamine cleavage fluorescence; Potency, µM (series often up to 57.1 µM), for the others: top-dose activity change, negative = inhibition, most hits filed as inhibitors; 390,000 compounds, 0.23% hits; AID 743255; also: % is scaled to controls: 0 for no effect and ±100 for the full control effect; nearly all actives have a fitted effect of over 60% in size
Target sequence (O94782 whole entry, looked up): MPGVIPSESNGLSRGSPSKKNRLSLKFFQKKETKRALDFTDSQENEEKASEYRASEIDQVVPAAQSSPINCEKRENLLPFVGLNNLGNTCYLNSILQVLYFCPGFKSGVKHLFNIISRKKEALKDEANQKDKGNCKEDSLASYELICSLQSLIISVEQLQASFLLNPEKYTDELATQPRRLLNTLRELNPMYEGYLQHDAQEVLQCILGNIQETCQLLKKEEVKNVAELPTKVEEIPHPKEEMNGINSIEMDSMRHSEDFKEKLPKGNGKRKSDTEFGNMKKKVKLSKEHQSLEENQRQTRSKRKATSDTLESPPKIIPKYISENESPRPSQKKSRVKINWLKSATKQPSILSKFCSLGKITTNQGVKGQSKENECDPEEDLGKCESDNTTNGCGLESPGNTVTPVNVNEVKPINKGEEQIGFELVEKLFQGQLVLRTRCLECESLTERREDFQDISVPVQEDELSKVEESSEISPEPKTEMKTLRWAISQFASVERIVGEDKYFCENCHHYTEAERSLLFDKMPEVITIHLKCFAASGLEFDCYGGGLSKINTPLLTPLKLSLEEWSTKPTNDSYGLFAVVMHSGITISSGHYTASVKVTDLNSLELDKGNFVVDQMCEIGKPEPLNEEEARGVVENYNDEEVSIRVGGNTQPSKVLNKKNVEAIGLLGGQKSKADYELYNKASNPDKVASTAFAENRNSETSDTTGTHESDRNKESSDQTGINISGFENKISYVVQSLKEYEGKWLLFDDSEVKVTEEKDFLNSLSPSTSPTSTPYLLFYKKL
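USP1/UAF1 complex at 1 nM was preincubated with compound for 15 min at room temperature, then Ub-Rho substrate (150nM final) was added. Fluorescence (480/540 nm) was read kinetically, 6 reads every 60 seconds.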
EPAC2 agonist: agonists of human EPAC2 (RAPGEF4); AID 720711; 360,000 compounds, 0.079% hits; Potency, µM (series often up to 154 µM), for the others: at the highest dose activation, hits mostly activators; EPAC2 activation, biochemical qHTS; response scale: 100% = 6.5 mM cAMP response; also: nearly all actives have a fitted effect of over 50% in size
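Guanine nucleotide exchange by EPAC2 is measured as reduced fluorescence of BODIPY-GDP once it is released from 250 nM Rap1B. Plates are read kinetically for 30 min at room temperature; results are scaled to 6.5 mM cAMP.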
EPAC1 ag: agonists of human EPAC1. 360,000 compounds, 0.073% hits. O95398. Potency, µM (highest dose often 154 µM), for the others: at the top dose activation, usual class: activators. EPAC1 agonist qHTS, biochemical assay; response scale: 100% = response to 6.5 mM cAMP; also: nearly all actives have a fitted effect of over 60% in size
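EPAC1 100 nM, Rap1B–BODIPY-GDP 250 nM, unlabeled GDP 50 uM; compound titration; 5 min RT; kinetic read ex480/em540 at 5-min intervals ×30 min; data normalized to 6.5 mM cAMP agonist control.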
EPAC1 antag: blocks human EPAC1 exchange factor | O95398 | EPAC1 GEF assay, Rap1b-BODIPY-GDP exchange fluorescence | Potency, µM (highest dose often 115 µM), for the others: at the highest dose activity change, negative = inhibition, hits mostly inhibitors | 360,000 compounds, 0.14% hits | AID 720709;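 also: plate controls were vehicle for no effect and positive control for full effect; nearly all actives have a fitted effect of over 50% in size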
USP2a inh: inhibitors of human ubiquitin-specific protease USP2a. USP2 core, Ub-CHOP2 coupled fluorogenic reporter, 485/531. Potency, µM (series often up to 38.3 µM), without a hit: at the top dose activity change, negative = inhibition, usual class: inhibitors. 330,000 compounds, 0.01% hits. O75604;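 also: plate controls were DMSO wells for no effect and full inhibition by NEM control for full effect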
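USP2 core (10nM final) preincubated 30min RT with compound in 20mM Tris-HCl pH 8.0, 2mM CaCl2, 2mM beta-mercaptoethanol, 0.05% CHAPS; 25nM Ub-CHOP2 plus 25nM reporter substrate added, fluorescence (Ex485/Em531) read after 60min.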
EPAC2 antagonist: EPAC2 (human) antagonism. Potency, µM (series often up to 114 µM), without a hit: at the top dose activity, negative = inhibition, most hits filed as inhibitors. EPAC2 GEF exchange of Rap1B-BODIPY-GDP, fluorescence. 360,000 compounds, 0.18% hits; also: % is scaled to controls: 0 for no effect and ±100 for the full control effect; nearly all actives have a fitted effect of over 45% in size
Active calls of the source: *. Calls follow the shape of the dose curve; as a rule, active = well fitted curve in the direction sought with a large enough effect; inconclusive = small, poorly fitted or top-dose-only effect, or another doubt; inactive = no such curve, though single readings can be large; an effect the other way counts as inactive or inconclusive. Potency is read from the fitted curve at half-maximal effect.

Screening CC(=O)Nc1ccc(-c2ccnc3c2CC(C(=O)NCC2CCOCC2)O3)cc1 (stereo not drawn) returned EPAC2 agonist -5%, EPAC1 ag 0%, EPAC1 antag -12% and EPAC2 antagonist -8%.
For COC(=O)[C@@]12C[C@@H](CC(=O)NCCc3ccccc3OC)C(=O)N(Cc3cccc4ccccc34)C1=CCC(C)(C)C2 the results were EPAC2 agonist 7%, EPAC1 ag 2%, EPAC1 antag 2% and EPAC2 antagonist -12%.
CN(C)c1ccc(C(=O)C=Cc2ccc([N+](=O)[O-])cc2)cc1 was read as USP1 inh inconclusive, EPAC2 agonist 2%, EPAC1 ag 2%, EPAC1 antag 2% and EPAC2 antagonist -6%.
`CCOC(=O)C(C)Sc1ncnc2c1nnn2-c1ccc(F)cc1` (stereo not drawn) gave USP1 inh -10%, EPAC2 agonist -2%, EPAC1 ag -6%, EPAC1 antag -15%, USP2a inh 2% and EPAC2 antagonist 20µM*.
For Cc1ccccc1NC(=O)CN(C)S(=O)(=O)c1cccc2nsnc12 the results were USP1 inh -25%.
N=C1/C(=C\c2coc3ccccc3c2=O)C(=O)N=C2SC(c3ccncc3)=NN12 was read as USP1 inh 28µM*, EPAC2 agonist 63µM*, EPAC1 ag 100µM*, EPAC1 antag -4%, USP2a inh 21% and EPAC2 antagonist 28%.
For Nc1c(C(=O)C2CC2)sc2nc(-c3cccs3)cc(C(F)(F)F)c12 the results were USP1 inh inconclusive, EPAC2 agonist 112µM*, EPAC1 ag 27%, EPAC1 antag -4%, USP2a inh 10% and EPAC2 antagonist 219%.
Screening COCC(=O)Nc1ccc(S(=O)(=O)Nc2nccs2)cc1 returned USP1 inh -11%, EPAC2 agonist 11%, EPAC1 ag 7%, EPAC1 antag 8%, USP2a inh 0% and EPAC2 antagonist -1%.
`O=C(CCc1nc2cccnc2n1Cc1cccs1)Nc1cccc(Cl)c1` gave USP1 inh -10%.
For CC(C)N1CCC(C)(C(=O)Nc2ccc(Cl)c(Cl)c2)C1 (stereo not drawn) the results were EPAC2 agonist 3%, EPAC1 ag 5%, EPAC1 antag 6% and EPAC2 antagonist 5%.
O=C(Nc1cccc(-c2nc3ccccc3o2)c1)c1cc([N+](=O)[O-])ccc1N1CCOCC1 was read as USP1 inh 2%.
`CC1CCCN(c2nc3ccccc3nc2C(C#N)S(=O)(=O)c2ccccc2)C1` (stereo not drawn) gave USP1 inh 205%, EPAC2 agonist -511%, EPAC1 ag 56µM*, EPAC1 antag 37%, USP2a inh 7% and EPAC2 antagonist 128%.
Screening CCN(CC)c1ccc2cc(S(=O)(=O)c3ccc(Cl)cc3)c(=O)oc2c1 returned USP1 inh inactive, EPAC2 agonist -322%, EPAC1 ag 89µM*, EPAC1 antag 126%, USP2a inh 3% and EPAC2 antagonist 254%.
For CCOC(=O)/C(=C\c1ccc(N2CCC(c3ccccc3)=N2)cc1)C(C)=O the results were USP1 inh 28µM*, EPAC2 agonist 100µM*, EPAC1 ag inconclusive, EPAC1 antag 11% and EPAC2 antagonist 169%.
Screening O=C1CC(=O)Nc2cc(S(=O)(=O)Nc3ccc(Cl)c(C(F)(F)F)c3)ccc2N1 returned USP1 inh -10%, EPAC2 agonist -6%, EPAC1 ag -1%, EPAC1 antag -26%, USP2a inh 5% and EPAC2 antagonist 35µM*.
For CC1=Nc2cc(C(=O)NCCc3ccc(Cl)cc3)ccc2Sc2ccc(C)cc21 the results were USP1 inh -18%.
O=C(NC1CCCCC1)c1cccc2c(-c3ccc(F)c(F)c3)coc12 was read as EPAC2 agonist 2%, EPAC1 ag -26%, EPAC1 antag -6% and EPAC2 antagonist 2%.

Compound activity from PubChem.
